The supplement of paper PMC11732987, “Enantioselective OTUD7B fragment discovery through chemoproteomics screening and high-throughput optimisation” (Communications Chemistry, 2025)

Assays:
Experiment in all cases: log2 ratio of Biotin-Ahx-Ub-VS probe labelling (fragment/DMSO); higher = less target engagement (more negative = stronger competition), active = hit call of the paper (q ≤ 0.05, log2 ratio ≤ -1)
Conditions in all cases: compound concentration: 200 uM; treatment time: 3 h
USP19 = biological target: T1, USP19 (UniProt O94966)
T1 sequence (whole entry): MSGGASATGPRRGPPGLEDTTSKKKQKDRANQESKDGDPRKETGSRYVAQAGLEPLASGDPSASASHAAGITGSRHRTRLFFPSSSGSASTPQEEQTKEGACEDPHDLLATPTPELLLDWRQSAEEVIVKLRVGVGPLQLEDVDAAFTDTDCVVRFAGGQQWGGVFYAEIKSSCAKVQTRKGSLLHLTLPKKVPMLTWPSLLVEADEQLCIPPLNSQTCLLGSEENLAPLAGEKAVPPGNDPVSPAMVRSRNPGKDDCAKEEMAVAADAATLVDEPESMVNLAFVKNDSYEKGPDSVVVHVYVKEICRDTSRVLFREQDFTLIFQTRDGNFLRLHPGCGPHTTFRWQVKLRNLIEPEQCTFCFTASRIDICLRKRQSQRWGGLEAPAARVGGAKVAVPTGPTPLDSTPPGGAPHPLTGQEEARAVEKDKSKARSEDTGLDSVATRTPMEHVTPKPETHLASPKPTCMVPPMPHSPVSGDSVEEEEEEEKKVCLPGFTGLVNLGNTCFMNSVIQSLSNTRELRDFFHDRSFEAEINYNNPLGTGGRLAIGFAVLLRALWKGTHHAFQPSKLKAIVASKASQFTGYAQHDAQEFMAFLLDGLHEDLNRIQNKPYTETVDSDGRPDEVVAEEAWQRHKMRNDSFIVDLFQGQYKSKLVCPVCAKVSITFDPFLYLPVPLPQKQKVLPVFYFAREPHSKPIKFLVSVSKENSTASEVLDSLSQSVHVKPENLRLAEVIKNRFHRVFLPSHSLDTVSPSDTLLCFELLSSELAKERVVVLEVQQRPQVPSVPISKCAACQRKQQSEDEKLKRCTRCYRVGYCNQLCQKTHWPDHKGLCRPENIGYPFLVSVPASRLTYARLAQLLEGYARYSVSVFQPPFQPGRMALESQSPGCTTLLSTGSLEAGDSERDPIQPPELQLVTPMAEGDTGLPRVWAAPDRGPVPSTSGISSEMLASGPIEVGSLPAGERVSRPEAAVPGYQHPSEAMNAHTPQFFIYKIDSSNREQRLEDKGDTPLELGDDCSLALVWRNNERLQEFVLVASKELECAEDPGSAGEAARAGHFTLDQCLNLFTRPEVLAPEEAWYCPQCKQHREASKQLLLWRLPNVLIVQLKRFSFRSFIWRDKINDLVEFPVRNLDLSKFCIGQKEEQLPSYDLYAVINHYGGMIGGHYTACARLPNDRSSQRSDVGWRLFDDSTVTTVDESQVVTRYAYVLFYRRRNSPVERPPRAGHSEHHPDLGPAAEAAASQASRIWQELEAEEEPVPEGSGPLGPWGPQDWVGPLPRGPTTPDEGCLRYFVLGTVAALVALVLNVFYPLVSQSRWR
Procedure, shortened: (§1)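 Average log2 ratios of fragment over vehicle were obtained by unpaired t-test from global-median-normalised Spectronaut label-free quantities. Proteins with ≥2 unique peptides were included. HEK293T lysate (495 µg per sample) was treated in triplicate with fragment at 200 µM or vehicle for 3 h, then with Biotin-Ahx-Ub-VS at 0.5 µM final for 1 h, and labelled DUBs were NeutrAvidin-enriched and run by diaPASEF LC-MS/MS.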

USP24 = USP24 (UniProt Q9UPU5)
Procedure, shortened: as §1

USP25 = biological target: T2, USP25 (UniProt Q9UHP3)
T2 sequence (whole entry): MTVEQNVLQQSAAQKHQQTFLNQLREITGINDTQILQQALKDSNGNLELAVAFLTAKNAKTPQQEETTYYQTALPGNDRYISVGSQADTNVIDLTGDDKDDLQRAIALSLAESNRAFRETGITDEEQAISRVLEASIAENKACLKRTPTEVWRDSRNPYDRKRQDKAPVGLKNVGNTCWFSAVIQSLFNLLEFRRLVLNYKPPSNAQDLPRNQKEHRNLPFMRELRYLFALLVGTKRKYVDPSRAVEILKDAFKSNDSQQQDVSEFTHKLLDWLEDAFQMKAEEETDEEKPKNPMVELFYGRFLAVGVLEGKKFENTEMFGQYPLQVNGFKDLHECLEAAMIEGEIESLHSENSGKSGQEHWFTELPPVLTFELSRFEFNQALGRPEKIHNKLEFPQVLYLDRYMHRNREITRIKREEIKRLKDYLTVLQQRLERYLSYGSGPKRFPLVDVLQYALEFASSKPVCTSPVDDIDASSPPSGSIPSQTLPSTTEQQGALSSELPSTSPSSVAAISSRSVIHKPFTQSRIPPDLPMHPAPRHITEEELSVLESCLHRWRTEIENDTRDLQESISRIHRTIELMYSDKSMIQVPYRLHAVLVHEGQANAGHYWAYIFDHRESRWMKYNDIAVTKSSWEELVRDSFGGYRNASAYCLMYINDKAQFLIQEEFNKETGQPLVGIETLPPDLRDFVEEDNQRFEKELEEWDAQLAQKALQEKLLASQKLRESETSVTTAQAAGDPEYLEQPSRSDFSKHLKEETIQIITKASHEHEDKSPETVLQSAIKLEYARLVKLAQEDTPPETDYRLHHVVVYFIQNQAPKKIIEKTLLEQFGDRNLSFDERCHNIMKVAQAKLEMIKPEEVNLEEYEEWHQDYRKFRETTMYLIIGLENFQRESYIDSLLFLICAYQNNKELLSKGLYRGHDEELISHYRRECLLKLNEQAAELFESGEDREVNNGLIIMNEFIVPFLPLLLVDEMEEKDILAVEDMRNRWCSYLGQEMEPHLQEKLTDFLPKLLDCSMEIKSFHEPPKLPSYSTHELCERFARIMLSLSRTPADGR
Procedure, shortened: as §1

USP28 = biological target: T3, USP28 (UniProt Q96RU2)
T3 sequence (whole entry): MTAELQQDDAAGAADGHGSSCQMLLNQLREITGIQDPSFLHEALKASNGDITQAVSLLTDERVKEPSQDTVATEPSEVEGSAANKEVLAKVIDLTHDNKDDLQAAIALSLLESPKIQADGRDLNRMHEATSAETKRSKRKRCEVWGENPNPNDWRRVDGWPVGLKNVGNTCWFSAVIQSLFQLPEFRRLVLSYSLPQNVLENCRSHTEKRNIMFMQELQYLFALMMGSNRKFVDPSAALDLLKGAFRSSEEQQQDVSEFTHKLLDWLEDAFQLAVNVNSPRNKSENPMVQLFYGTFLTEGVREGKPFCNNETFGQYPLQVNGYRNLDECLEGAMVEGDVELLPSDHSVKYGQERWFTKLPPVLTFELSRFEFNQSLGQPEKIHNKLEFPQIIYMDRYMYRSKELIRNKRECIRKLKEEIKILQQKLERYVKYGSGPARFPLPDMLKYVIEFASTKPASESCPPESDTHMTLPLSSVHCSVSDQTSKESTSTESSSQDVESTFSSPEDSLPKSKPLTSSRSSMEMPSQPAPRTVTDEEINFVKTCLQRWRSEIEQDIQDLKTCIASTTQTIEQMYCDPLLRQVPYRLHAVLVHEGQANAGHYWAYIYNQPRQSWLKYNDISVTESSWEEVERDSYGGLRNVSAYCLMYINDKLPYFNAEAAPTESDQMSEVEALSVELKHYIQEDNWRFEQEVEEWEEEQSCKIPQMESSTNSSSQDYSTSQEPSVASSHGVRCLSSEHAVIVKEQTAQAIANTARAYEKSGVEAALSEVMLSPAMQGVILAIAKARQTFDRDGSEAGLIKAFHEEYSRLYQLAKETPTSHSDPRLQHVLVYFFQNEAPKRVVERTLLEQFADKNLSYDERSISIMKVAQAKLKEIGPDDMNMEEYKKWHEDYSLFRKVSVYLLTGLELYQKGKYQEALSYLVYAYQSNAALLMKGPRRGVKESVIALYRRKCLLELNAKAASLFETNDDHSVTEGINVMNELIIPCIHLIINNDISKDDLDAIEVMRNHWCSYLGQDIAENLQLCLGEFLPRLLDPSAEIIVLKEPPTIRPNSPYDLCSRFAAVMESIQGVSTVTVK
Procedure, shortened: as §1

Measured: log2 ratio of Biotin-Ahx-Ub-VS probe labelling

Sequence of USP24 (Q9UPU5 whole entry): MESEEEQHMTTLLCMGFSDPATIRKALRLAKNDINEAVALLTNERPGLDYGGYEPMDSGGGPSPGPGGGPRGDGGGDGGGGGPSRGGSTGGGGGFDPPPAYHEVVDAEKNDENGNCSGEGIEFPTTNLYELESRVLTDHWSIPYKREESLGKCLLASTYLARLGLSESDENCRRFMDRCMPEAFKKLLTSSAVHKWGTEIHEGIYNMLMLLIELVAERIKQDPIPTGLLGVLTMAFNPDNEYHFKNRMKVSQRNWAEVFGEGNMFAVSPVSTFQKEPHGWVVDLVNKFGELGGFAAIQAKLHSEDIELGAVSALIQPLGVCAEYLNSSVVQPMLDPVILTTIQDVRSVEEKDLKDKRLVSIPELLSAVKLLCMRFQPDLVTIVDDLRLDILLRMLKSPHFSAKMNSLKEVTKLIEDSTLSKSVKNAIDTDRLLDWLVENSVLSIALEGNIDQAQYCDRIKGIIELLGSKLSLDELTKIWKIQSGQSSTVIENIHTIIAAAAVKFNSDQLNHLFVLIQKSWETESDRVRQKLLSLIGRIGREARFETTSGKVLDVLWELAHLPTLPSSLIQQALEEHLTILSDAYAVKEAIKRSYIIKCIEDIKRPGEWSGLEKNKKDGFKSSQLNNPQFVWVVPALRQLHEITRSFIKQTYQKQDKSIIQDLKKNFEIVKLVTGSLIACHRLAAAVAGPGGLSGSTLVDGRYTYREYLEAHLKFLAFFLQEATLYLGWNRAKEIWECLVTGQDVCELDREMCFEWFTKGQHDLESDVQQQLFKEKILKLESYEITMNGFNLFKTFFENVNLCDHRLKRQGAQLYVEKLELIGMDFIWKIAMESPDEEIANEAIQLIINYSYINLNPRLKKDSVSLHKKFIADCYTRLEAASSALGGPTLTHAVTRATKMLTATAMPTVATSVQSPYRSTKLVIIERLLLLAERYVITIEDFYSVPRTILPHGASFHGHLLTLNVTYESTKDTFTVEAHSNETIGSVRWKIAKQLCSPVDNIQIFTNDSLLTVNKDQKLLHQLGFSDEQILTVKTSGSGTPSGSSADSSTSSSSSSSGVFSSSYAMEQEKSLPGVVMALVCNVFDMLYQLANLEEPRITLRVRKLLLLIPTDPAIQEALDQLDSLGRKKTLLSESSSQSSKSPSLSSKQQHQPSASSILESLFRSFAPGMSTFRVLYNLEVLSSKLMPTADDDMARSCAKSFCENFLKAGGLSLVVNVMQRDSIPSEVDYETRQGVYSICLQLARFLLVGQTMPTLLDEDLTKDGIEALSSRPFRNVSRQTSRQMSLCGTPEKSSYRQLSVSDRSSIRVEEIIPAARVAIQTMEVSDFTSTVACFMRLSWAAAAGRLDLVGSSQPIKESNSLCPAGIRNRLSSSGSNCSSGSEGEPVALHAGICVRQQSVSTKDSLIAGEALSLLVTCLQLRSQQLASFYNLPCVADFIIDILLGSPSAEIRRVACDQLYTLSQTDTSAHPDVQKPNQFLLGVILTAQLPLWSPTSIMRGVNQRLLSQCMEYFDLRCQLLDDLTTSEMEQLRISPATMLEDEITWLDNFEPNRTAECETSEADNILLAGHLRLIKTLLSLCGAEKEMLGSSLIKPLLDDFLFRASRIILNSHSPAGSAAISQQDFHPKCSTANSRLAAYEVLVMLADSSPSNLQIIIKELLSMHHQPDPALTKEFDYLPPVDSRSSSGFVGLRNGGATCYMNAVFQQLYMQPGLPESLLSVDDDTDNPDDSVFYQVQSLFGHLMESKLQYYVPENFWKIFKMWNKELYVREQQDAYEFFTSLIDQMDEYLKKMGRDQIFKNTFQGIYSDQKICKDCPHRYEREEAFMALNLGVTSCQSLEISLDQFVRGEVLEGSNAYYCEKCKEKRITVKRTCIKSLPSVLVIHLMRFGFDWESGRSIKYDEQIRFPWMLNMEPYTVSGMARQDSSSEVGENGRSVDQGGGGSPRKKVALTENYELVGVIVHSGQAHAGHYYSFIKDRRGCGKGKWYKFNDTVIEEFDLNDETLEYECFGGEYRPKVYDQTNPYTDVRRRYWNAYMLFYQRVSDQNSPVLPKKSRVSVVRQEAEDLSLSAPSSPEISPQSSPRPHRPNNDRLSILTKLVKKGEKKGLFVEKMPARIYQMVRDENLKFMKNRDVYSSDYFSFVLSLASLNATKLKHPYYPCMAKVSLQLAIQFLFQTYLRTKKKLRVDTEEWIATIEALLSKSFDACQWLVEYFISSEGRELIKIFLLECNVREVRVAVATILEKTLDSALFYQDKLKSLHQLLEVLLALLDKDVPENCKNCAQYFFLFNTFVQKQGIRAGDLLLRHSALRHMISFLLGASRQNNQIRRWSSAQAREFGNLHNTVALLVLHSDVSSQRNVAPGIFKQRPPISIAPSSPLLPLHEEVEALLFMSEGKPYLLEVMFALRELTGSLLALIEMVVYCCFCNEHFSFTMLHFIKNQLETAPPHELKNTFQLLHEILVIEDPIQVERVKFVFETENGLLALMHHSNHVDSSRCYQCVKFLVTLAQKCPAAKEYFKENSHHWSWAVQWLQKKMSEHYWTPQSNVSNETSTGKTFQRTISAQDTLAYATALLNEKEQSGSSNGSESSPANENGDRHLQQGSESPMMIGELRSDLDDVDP

O=C(CCl)NC1CCCCNC1=O (centres undefined)
inactive: USP19 -0.125 | USP24 -0.299 | USP25 -0.212 | USP28 -0.482
